Compound activity: PubChem BioAssay, National Center for Advancing Translational Sciences (NCATS)
Sampled rows, rich in hits. Any-hit rate of the full collection: about 7.9%.
FMDV inh: High Throughput Screening for Foot and Mouth Disease Virus Antivirals | AID 1159524, 2015 | 410,000 compounds, 1.2% hits | FMDV antiviral cell-based qHTS | Potency, µM (highest dose often 57.9 µM), hits mostly inhibitors; calls by dose curve; tested in HEK293T cells; also: read-out not given here; nearly all actives have a fitted effect of over 45% in size
HCMV inh: qHTS Assay for inhibitors of the human cytomegalovirus (HCMV). HFF cells, HCMV-luciferase reporter, 72 h; active compounds read low. activity change, negative = inhibition, % at 57.5 µM. 410,000 compounds, 4.5% hits; in the data active = activity change below about -60%; inconclusive = no clear call, values can overlap the other calls; inactive = above about -39%
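Inhibition of viral replication was scored as loss of reporter luminescence in HFFs infected with HCMV-luciferase (MOI 1 PFU/cell) for 72 h; compounds tested at 2 doses, normalized to buffer and Salinomycin controls.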
Lassa entry inh: qHTS for Inhibitors of binding or entry into cells for Lassa Virus; Potency, µM (series often up to 37.9 µM), most hits filed as inhibitors; 300,000 compounds, 1.2% hits; AID 540256, 2011; Lassa virus pseudotype entry inhibition, cell reporter; calls by dose curve; tested in HEK293 cells; also: nearly all actives have a fitted effect of over 50% in size
HCV inh: qHTS Assay for Inhibitors of Hepatitis C Virus (HCV); Huh7.5.1 HCVcc-Cre infection, luciferase reporter, 44 h; Potency, µM (highest dose often 41.8 µM), actives largely listed as inhibitors; 340,000 compounds, 3.4% hits; AID 651820, 2012; active = well fitted inhibition curve with a large enough effect; inconclusive = small, poorly fitted or top-dose-only effect, or another doubt; inactive = no such curve, though single readings can be large or run the other way
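Whole-lifecycle infectious HCVcc-Cre system; cells 1,000/well, compound then virus (~0.5 moi) added 4 h after plating, 44 h culture. Luciferase read 15 sec following 15 min substrate incubation, room temp.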
Marburg entry inh: qHTS for inhibitors of binding or entry into cells for Marburg Virus; Potency, µM (titrated, usually from 37.8 µM), usual class: inhibitors; Marburg virus pseudotyped entry inhibition, cell reporter; AID 540276, 2011; 300,000 compounds, 1.8% hits; calls by dose curve; tested in HEK293 cells
Of the large screens only hits and unclear results are named; the others gave an inactive call; ! = a repeat was not active.

CCN1C(=O)/C(=C/N(C(C)=O)c2ccccc2)N(c2ccccc2)C1=S	FMDV inh 32µM
CCC(=O)N(Cc1ccco1)c1nc(-c2ccc(OC)cc2)cs1	Lassa entry inh inconclusive, HCV inh inconclusive
CC(C)(C)OC(=O)N1CCC(c2c(C(=O)N3CCN(c4ccccc4)CC3)cnn2-c2ccccc2)CC1	HCMV inh inconclusive, Lassa entry inh inconclusive (no result: HCV inh, Marburg entry inh)
COc1ccc(-c2cc(C(F)(F)F)nc(S(C)(=O)=O)n2)cc1	FMDV inh 20µM, HCMV inh -105, Lassa entry inh 23µM, HCV inh inconclusive, Marburg entry inh 13µM!
CCCCn1c(O)c(N=NC(=O)c2ccccc2NS(=O)(=O)c2cccs2)c2ccccc21	Lassa entry inh inconclusive
O=C(NC1CCCCC1)c1ccccc1NC(=S)NC(=O)C1CC1	Marburg entry inh inconclusive
CCc1ccc(NC(=O)C2CCN(S(=O)(=O)c3ccc4c(c3)NC(=O)C(C)S4)CC2)cc1 (stereo not given)	HCMV inh -97.2, Lassa entry inh inconclusive, HCV inh 8.91µM, Marburg entry inh inconclusive
C(=N\Nc1ccc2ccccc2n1)/c1ccc2c(c1)OCCO2	FMDV inh inconclusive, HCMV inh -89.7 (no result: Lassa entry inh, Marburg entry inh)
COc1ccc(CCNC(=O)C2CCN(c3ncnc4c3nc3n4CCCCC3)CC2)c(OC)c1	none (no result: HCV inh, Marburg entry inh)
CCOC(=O)c1cnc(-n2nc(C)cc2C)nc1NNc1ncc(-c2ccccc2)cn1	Lassa entry inh inconclusive, HCV inh inconclusive, Marburg entry inh 11µM (no result: HCMV inh)
O=C(NC1CC1)[C@@H]1C[C@H](Sc2nc3ccccc3[nH]2)CN1CC1CCCCC1	none (no result: HCMV inh, Lassa entry inh, HCV inh, Marburg entry inh)
Cc1nc(SCc2nc3ccc(Br)cc3[nH]2)c2oc3ccccc3c2n1	none (no result: Lassa entry inh, HCV inh, Marburg entry inh)
Cc1ccc2c(=O)cc(C(=O)Nc3nnc(CC(C)C)s3)oc2c1C	none (no result: HCV inh)
CCCN(CCC)Cc1c(C(=O)N/N=C/C(C)=C\c2ccco2)nnn1-c1nonc1N	HCMV inh inconclusive, Lassa entry inh inconclusive, HCV inh 8.91µM, Marburg entry inh 4.47µM
COc1ccc(CN2C(=O)C(n3ccc4ccccc43)c3cc(Cl)ccc32)cc1 (stereo not given)	HCMV inh -84 (no result: FMDV inh, Lassa entry inh, HCV inh, Marburg entry inh)
COC(=O)C1(C(=O)OC)CC(CO)C(=O)[C@H]1c1ccccc1 (stereo not given in full)	none (no result: FMDV inh, HCMV inh, Lassa entry inh, HCV inh)
CN1CCN(CCCNC(=O)c2ccc3c(Cl)c4c(nc3c2)CCCC4)CC1	HCMV inh inconclusive, HCV inh 10µM (no result: Lassa entry inh, Marburg entry inh)
O=C(NCc1ccccc1)C(Nc1ccccc1)c1ccccc1F (stereo not given)	none (no result: FMDV inh, Lassa entry inh, HCV inh, Marburg entry inh)
CCc1ccc(/C=C2\SC(=S)N(CCCC(=O)NCCCN3CCOCC3)C2=O)cc1	FMDV inh inconclusive (no result: Lassa entry inh, HCV inh, Marburg entry inh)
Cc1cccc(C)c1NC(=S)N=Nc1c(O)n(C)c2ccc(S(=O)(=O)N3CCOCC3)cc12	HCV inh inconclusive
CNc1ncnc2c1ncn2[C@@H]1O[C@H](CO)[C@@H](O)[C@H]1O	Lassa entry inh inconclusive
COC(=O)c1ccccc1NC(=O)C1CCN(C(=O)Cc2ccccc2)CC1	HCV inh inconclusive
CCOc1ccc(N(CC(=O)OC)S(=O)(=O)c2ccc(OC)c(OC)c2)cc1	none
COc1ccc(CCNC(=O)c2ccc3c(Cl)c4c(nc3c2)CCCC4)cc1OC	FMDV inh inconclusive, HCMV inh inconclusive (no result: HCV inh)
Cc1ccc(CNC(=O)c2ccc3c(c2)c(C)c(C)n3Cc2ccc(Cl)cc2)o1	none (no result: HCV inh, Marburg entry inh)
Cc1cccc(C(c2sc3nc(-c4ccco4)nn3c2O)N2CCN(c3ccccc3F)CC2)c1 (stereo not given)	none (no result: HCV inh, Marburg entry inh)
CCN(C(=O)c1cn(-c2ccc(OC)cc2)c(=O)c2ccccc12)c1cccc(Cl)c1	HCMV inh inconclusive (no result: HCV inh, Marburg entry inh)
O=C(CCCN1C(=O)/C(=C/c2ccccc2Cl)SC1=S)NNC(=O)c1ccccc1Cl	FMDV inh inconclusive, HCMV inh -87.8, Lassa entry inh inconclusive, Marburg entry inh 6.31µM
CCN(C(=O)Cn1c(C(=O)OC)cc2oc3ccccc3c21)c1cccc(C)c1	FMDV inh inconclusive (no result: Lassa entry inh, HCV inh)
CCOc1ccc(N(CC(=O)Nc2ccccc2C)S(=O)(=O)c2c(C)noc2C)cc1	HCMV inh -69.5 (no result: Lassa entry inh)
COc1ccc(N2CCN(C(=O)CS(=O)(=O)c3cccc4nsnc34)CC2)cc1	none (no result: HCV inh, Marburg entry inh)
CCCC(=O)NC(c1ccccc1Cl)c1ccc2cccnc2c1O (stereo not given)	HCMV inh -97, Lassa entry inh inconclusive, HCV inh 2µM, Marburg entry inh 0.89µM
Cc1cc(NCc2ccccn2)n2ncc(-c3ccccc3)c2n1	HCMV inh -66, Lassa entry inh inconclusive, HCV inh 2.8µM, Marburg entry inh inconclusive
Cc1ccc2c(=O)c(C(=O)c3ccc(F)cc3)cn(CC(=O)NCCc3ccccc3)c2n1	none (no result: HCV inh, Marburg entry inh)
CC(C)c1ccc(NS(=O)(=O)c2ccc3[nH]cc(C(=O)NCC4CCCO4)c(=O)c3c2)cc1 (stereo not given)	none (no result: HCV inh)
Cc1ccccc1NCc1ccc(O)c2ncccc12	FMDV inh inconclusive, HCMV inh -97.5, Lassa entry inh inconclusive, HCV inh inconclusive, Marburg entry inh inconclusive
Cc1c(C(=O)NCc2ccc3c(c2)OCO3)cnn1-c1ncc2c(n1)-c1ccccc1CC2	none (no result: HCMV inh, Lassa entry inh, HCV inh, Marburg entry inh)
N=c1c2c(n(Cc3cccc(Cl)c3)c3c1CCC3)CCCC2	HCMV inh -94.5, Lassa entry inh inconclusive, HCV inh 25.1µM, Marburg entry inh inconclusive (no result: FMDV inh)
CCn1c(=O)c2cc(C(=O)N(C)c3cc(C)ccc3OC)sc2c2ccccc21	HCV inh 12.6µM (no result: Lassa entry inh, Marburg entry inh)
CCOC(=O)c1cc(-c2ccccc2)n(-c2cccc(C(=O)Nc3cccc(F)c3)c2)c1C	HCMV inh active (no result: HCV inh, Marburg entry inh)
CN(C)S(=O)(=O)c1ccc2c(c1)C(=NO)c1cc(S(=O)(=O)N(C)C)ccc1-2	HCMV inh -64.4
Cc1ccc(Cl)cc1NC(=O)c1oc2ccc(S(=O)(=O)N3CCC4(CC3)OCCO4)cc2c1C	none (no result: HCV inh, Marburg entry inh)
Cc1nn(S(=O)(=O)c2ccc(Cl)cc2)c(C)c1Sc1ccc([N+](=O)[O-])cc1	FMDV inh inconclusive, HCMV inh -78, Lassa entry inh inconclusive, HCV inh inconclusive, Marburg entry inh inconclusive
CC1=[N+](C)c2ccc3ccccc3c2C1(C)C	FMDV inh inconclusive, HCMV inh -84.3, Lassa entry inh inconclusive, HCV inh inconclusive, Marburg entry inh inconclusive
COC(=O)[C@@]1(Cc2ccc(F)cc2)[C@H]2c3cc(C(=O)N(C)C)n(Cc4ccccc4)c3C[C@H]2CN1C(=O)c1ccccc1	FMDV inh inconclusive, HCMV inh inconclusive, Lassa entry inh inconclusive, Marburg entry inh 13µM
COc1ccc(-c2nc(-c3ccccc3)c(-c3cc([N+](=O)[O-])ccc3C)[nH]2)cc1OC	HCMV inh -80, Lassa entry inh inconclusive, HCV inh 16µM, Marburg entry inh inconclusive
Cc1ccc(C)c(N(CC(=O)NC2CCCC2)C(=O)c2cc3cc4cc(C)ccc4nc3s2)c1	HCV inh 22µM (no result: FMDV inh)
CCN(CC)CCNC(=O)c1cc2c(-c3cccc(OC)c3)nn(C)c2s1	HCMV inh -78.4!, HCV inh 12.6µM, Marburg entry inh inconclusive
CCc1ccc(OCC(=O)Nc2cc3oc4ccccc4c3cc2OC)cc1	FMDV inh inconclusive (no result: HCV inh)
COC(=O)c1cccc(Nc2nc(-c3cccnc3)nc3ccccc23)c1	FMDV inh inconclusive, HCV inh 7.1µM, Marburg entry inh inconclusive
